High-throughput results (PubChem BioAssay)
In the library only some 1.2% were active in any assay of this set; here they are far more common.
Phagocyt inh = inhibitors of macrophage phagocytosis. J774A.1 macrophage IgG-bead phagocytosis, imaging. inhibition, % at 5 µM. actives 0.07% (n = 110,000). AID 1029;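 active = inhibition above the mean of the plate negative controls plus 5 SD, cut at about 13% in these data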;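 also: phagocytic index as fraction of beads internalized from green versus red external bead signal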
Smad3 inh = inhibitors of human Smad3 transcription factor binding | P84022 | inhibition, % at 25 µM | actives 0.29% (n = 88,000) | TR-FRET Smad3/Dy647-FoxH1 peptide binding, europium anti-His;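 active = compounds that reduce the energy-transfer binding signal between the protein and its labelled peptide by more than half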
MRP1 act = activates MRP-1 | H69AR cells + doxorubicin, viability rescue, CellTiter-Glo | viability increase, % at 10 µM | actives 0.61% (n = 140,000) | AID 799;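 active = viability gain under doxorubicin at or above a set limit, the compound median plus 3 SD, cut at about 4.7% in these data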;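 also: MRP-1 overexpressing cells given doxorubicin 25 µM after compound pretreatment; 18-22 h compound pretreatment then 72 h with doxorubicin before readout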
MRP reversal = reverses drug resistance mediated by MRP; H69AR cells + 2 uM doxorubicin, CellTiter-Glo, 72 h; differential viability (reversal), % at 10 µM; actives 0.04% (n = 85,000); AID 602;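 active = viability drop by adding the cancer drug above about 55%, with treated viability meeting a 40% cutoff, limit read from the data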;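 also: larger differential means the compound sensitizes cells more to doxorubicin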
CD11b adhes enh = increases human CD11b/CD18 adhesion to fibrinogen. P05107+P11215. K562 CD11b/CD18 adhesion to fibrinogen, ATPlite luminescence. activation, % at 10 µM. actives 0.07% (n = 93,000). AID 1499;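 active = 10 µM primary screen giving 50% or more activity, confirmed by 40% or more on retest at that dose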
Target sequence (P05107 whole entry, looked up, other chains not shown): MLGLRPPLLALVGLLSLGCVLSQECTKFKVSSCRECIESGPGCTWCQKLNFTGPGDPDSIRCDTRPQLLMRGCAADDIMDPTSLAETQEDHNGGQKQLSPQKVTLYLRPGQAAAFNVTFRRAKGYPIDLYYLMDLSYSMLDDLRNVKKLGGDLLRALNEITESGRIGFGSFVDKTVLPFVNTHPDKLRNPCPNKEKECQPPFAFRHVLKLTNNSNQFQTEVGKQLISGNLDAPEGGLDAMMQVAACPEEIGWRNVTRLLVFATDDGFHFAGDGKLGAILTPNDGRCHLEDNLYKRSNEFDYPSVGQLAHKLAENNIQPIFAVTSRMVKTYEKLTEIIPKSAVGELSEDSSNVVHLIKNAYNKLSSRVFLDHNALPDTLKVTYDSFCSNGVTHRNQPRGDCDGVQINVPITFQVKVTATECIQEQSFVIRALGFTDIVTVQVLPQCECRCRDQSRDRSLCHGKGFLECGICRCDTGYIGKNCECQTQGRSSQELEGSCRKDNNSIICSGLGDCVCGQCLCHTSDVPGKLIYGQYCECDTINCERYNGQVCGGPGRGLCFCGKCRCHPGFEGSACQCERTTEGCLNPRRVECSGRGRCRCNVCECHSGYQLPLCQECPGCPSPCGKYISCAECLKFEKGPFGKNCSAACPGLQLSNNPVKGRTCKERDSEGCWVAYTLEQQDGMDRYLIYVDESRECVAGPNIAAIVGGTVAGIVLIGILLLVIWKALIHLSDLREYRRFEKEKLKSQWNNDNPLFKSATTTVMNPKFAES
Mac1 fbg inh = CD11b/CD18-fibrinogen binding inhibition | AID 1497 | inhibition, % at 10 µM | actives 0.54% (n = 93,000) | K562 CD11b/CD18 adhesion to fibrinogen, ATPlite luminescence; Mn2+ added to activate the integrin;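 active = primary inhibition of 50% or more at 10 µM, then 40% or more on retest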
A number is an active result; n = inactive; x = no result given; [ ] = another dose, or the depositor's remark.

SMILES | Phagocyt inh | Smad3 inh | MRP1 act | MRP reversal | CD11b adhes enh | Mac1 fbg inh
C=CCCCCCCCCC(=O)NN | n | x | n | x | n | n
O=[N+]([O-])c1ccc(S(=O)(=O)Cc2ccccc2)c([N+](=O)[O-])c1 | x | n | x | x | x | x
O=[N+]([O-])c1cc([N+](=O)[O-])c2cccnc2c1Oc1ccccc1O | n | x | n | x | n | 90.0
Cc1ccc(S(=O)(=O)N2CCN(c3nc(C)c4c(c3C#N)CC(C)(C)OC4)CC2)cc1 | n | x | 6.1 | x | n | n
CSc1ncc(Cl)c(C(=O)Nc2nnc(SC)s2)n1 | n | n | 9.1 | n | n | n
Oc1ccc(Cl)cc1-c1cc(C(F)(F)C(F)F)nc(-c2ccccc2)n1 | n | n | n | n | n | 59
O=c1oc2cc(N=Cc3ccc4c(c3)OCO4)ccc2c2ccccc12 | x | n | x | x | x | x
Cc1c(C(=O)O)nc(/C=C/C(=O)O)[nH]c1=O | x | n | x | x | x | x
C[N+]1(CCC[N+]2(C)C[C@@H]3[C@H](C2)[C@@H]2C=C[C@H]3CC2)CCOCC1 (stereo partly specified) | x | n | x | x | x | x
Oc1ccccc1-c1nc(N2CCCC2)c2ccccc2n1 | n | 55[fluorescence artefact?] | n | n | n | n
COC(=O)N/N=C/c1ccc(-c2cc(Cl)ccc2Cl)o1 | n | x | 4.9 | x | n | n
Cc1ccsc1/C=N/NC(=O)CSCc1ccc(Cl)cc1 | n | x | n | x | n | n
CCc1ccc(/C=C2\SC(=S)N(CCCC(=O)Nc3nccs3)C2=O)cc1 | n | x | n | x | n | n
c1ccc(SC(Sc2ccccc2)c2ccc3c(c2)OCO3)cc1 | x | n | x | x | x | x
COc1ccccc1-c1csc(NC(=O)c2cc(-c3cccs3)nc3ccccc23)n1 | x | x | n | x | x | x
COc1ccc2c(c1)c1nc3ccccc3nc1n2CCCN1C(=O)c2ccccc2C1=O | n | x | n | x | x | x
Cc1ccc(Nc2nnc(-c3ccc(N4CCOCC4)c([N+](=O)[O-])c3)c3ccccc23)cc1 | n | x | 5.2 | x | x | x
Cc1oc(-c2ccccc2F)nc1CS(=O)(=O)CC(=O)NCc1ccco1 | n | 77.6 | n | n | n | n
CN1CCN(CC(=O)N2c3ccccc3Sc3cc4ccccc4cc32)CC1 | x | n | x | x | x | x
COc1ccc(-c2n[nH]c(=S)n2/N=C/C=C/c2ccccc2OC)cc1 | n | x | n | x | n | n
Cc1c(C(=O)Nc2nnc(C(F)(F)F)s2)oc2ccccc12 | x | n | 8.9 | n | n | n
O=C(COc1ccc(Br)cc1Br)NC(=S)N1CCCc2ccccc21 | n | x | n | x | n | 60
CCCCn1c(N)c(-c2nc3ccccc3o2)c2c([N+](=O)[O-])nn(CC)c(=O)c21 | n | x | n | x | x | x
COC(=O)C1=C(C)NC(C)=C(C(=O)OC)C1c1ccccc1OCc1c(C)no[n+]1[O-] | n | n | 9.0 | n | n | n
Cc1[nH]n(-c2ccc(S(=O)(=O)O)cc2)c(=O)c1N=Nc1ccccc1 | x | n | x | x | x | x
SMILES | Phagocyt inh | Smad3 inh | MRP1 act | MRP reversal | CD11b adhes enh | Mac1 fbg inh
OCC1CCCN(c2nc(CN3CCCCC3)nc3scc(-c4ccccc4)c23)C1 (stereo unspecified) | n | x | n | x | n | n
Oc1c(C(c2cccs2)N2CCC3(CC2)OCCO3)sc2ncnn12 (stereo unspecified) | n | n | n | n | n | n
C/C(=N\OC(=O)c1cccc(C)c1)c1sc(-c2ccccc2)nc1C | x | x | 4.7 | x | x | x
O=C(O)CCn1cnc2c(=S)nc[nH]c21 | x | 52.6 | x | x | x | x
CC(=O)[C@]1(O)CC[C@@H]2[C@H]3C[C@@H](C)C4=CC(=O)CC[C@@]4(C)[C@@H]3[C@@H](O)C[C@]21C | x | n | x | x | x | x
Cc1nnc(NC(=O)C(C)Oc2ccc3c(C)cc(=O)oc3c2)s1 (stereo unspecified) | n | n | 7.7 | n | n | n
CCOc1ccc(Br)cc1S(=O)(=O)Nc1ccc(NC(=O)c2ccccc2F)cc1 | x | x | n | x | x | x
C=C(C)c1ccc(C(C)(C)NC(=O)N2CCN(C)CC2)cc1 | n | 71 | n | n | n | n
CCCCOc1ccc(C(=O)Oc2ccc(C)nc2)cc1 | n | n | 5.5 | n | n | n
COc1cccc(CNC(=O)CCNC(=O)Cn2ccc3ccccc3c2=O)c1 | x | x | n | x | x | x
c1ccc(OCCSc2nc3ccccc3[nH]2)cc1 | x | n | 5.3 | n | x | x
Nc1ncnc2nc[nH]c12.Nc1ncnc2nc[nH]c12.[Cl][Pt]([Cl])([Cl])[Cl] | x | 71 | x | x | x | x
O=C1c2cccc(OCc3ccc(F)cc3)c2CCN1Cc1ccc(F)cc1 | n | x | 5.6 | x | n | n
CCOc1ccccc1NC(=O)c1ccc(Cl)c(NC(=O)CC(c2ccccc2)c2ccccc2)c1 | n | x | n | x | n | n
O=C(/C=C/c1ccccc1)n1cnnc1SC/C=C/c1ccccc1 | n | x | 4.7 | x | n | n
C[C@H]1[C@H](O)[C@@H](C)C=CC=CC=CC=CC=CC=CC=C[C@H](O[C@H]2O[C@@H](C)[C@H](O)[C@@H](N)[C@@H]2O)C[C@@H]2O[C@@](O)(C[C@@H](O)C[C@@H](O)[C@@H](O)CC[C@@H](O)C[C@@H](O)CC(=O)O[C@H]1C)C[C@H](O)[C@H]2C(=O)O | x | n | x | x | x | x
Cc1cc(=O)oc2cc(OCC(=O)Nc3nnc(C(C)C)s3)ccc12 | n | n | n | n | n | n
CCOC(=O)c1cc(-c2ccccc2)sc1NC(=O)C(C)Sc1nnc(C)s1 (stereo unspecified) | n | x | 9.2 | x | x | x
Cc1ccc(S(=O)(=O)CC2CSc3nc4ccccc4n32)cc1 (stereo unspecified) | n | x | n | x | n | 93
CC(OC(=O)c1snc(C(=O)NC2CCCCC2)c1N)C(=O)NC(C)(C)C (stereo unspecified) | x | n | 6.2 | n | x | x
CCOc1ccc(C(=O)Nc2cccc(-c3nc4cccnc4o3)c2)cc1Cl | n | x | n | x | 55 | n
O=C(O)C[C@H]1OCC=C2C[N+]3([O-])CC[C@@]45c6ccccc6N[C@@H]4[C@@H]1[C@@H]2C[C@H]53 (stereo partly specified) | x | n | x | x | x | x
O=C1CSC(=S)N1/N=C/c1ccc(Cl)c([N+](=O)[O-])c1 | x | n | x | x | x | x
CCC1=NN(C(=O)c2ccc(C)cc2)C(O)(c2ccc(Br)cc2)C1 (stereo unspecified) | x | x | 4.9 | x | n | n
Clc1ccc(OCc2nc(-c3ccccn3)n[nH]2)cc1 | n | n | n | n | n | n
COCCn1c(C)cc(C2=NNC(=Nc3ccc(Cl)cc3Cl)SC2)c1C | x | n | n | n | 82 | n
CC(SC1=NCCS1)C(=O)Nc1nnc(-c2ccc(Br)cc2)s1 (stereo unspecified) | n | n | 5.8 | n | n | n
COc1ccc(-c2cc(C(=O)O)c3ccccc3n2)c(OC)c1 | n | n | n | n | n | n
O=C1C2CCCN2c2ccc(S(=O)(=O)N3CCOCC3)cc2N1Cc1ccccc1F (stereo unspecified) | x | x | n | x | x | x
Cc1cc(C)c(S(=O)(=O)NCc2ccncc2)c(C)c1 | n | n | n | n | n | 83
